Among the data in PubChem BioAssay are composite z-score and z-score values, retold here.

The source made the active and inactive calls.

Assay [1] has as its system Plasmodium falciparum Sir2 (PF13_0152, Sir2A). In words: Plasmodium falciparum Sir2A binding compounds – biochemical, small-molecule microarray, 635 nm fluorescence, primary screen (AID 1098).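 Also: score merges spot fluorescence intensity with its signal-to-noise ratio.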 The note with it: fluorescence 635 nm, higher = more signal.
Assay [2] can be described thus: probe aDKK1 binding to arrayed compounds – biochemical, biotinylated probe, 635/667 nm fluorescence, primary screen (AID 1099).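 Also: score merges 667nm spot fluorescence with signal to noise across triplicate slides.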 The following applies: small-molecule microarray, higher = more signal.
Assay [3] is described as follows: probe aCHRDL2 binding to arrayed compounds – biochemical, biotinylated probe, 635/667 nm fluorescence, primary screen (AID 1100). The following applies: small-molecule microarray, higher = more signal.
The nature of assay [4]: change in splice reporter luminescence, either direction, cell-based, HEK293, spliceosome inhibition project, primary screen (AID 1101).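 Also: HEK293 cells carrying a splicing-competent luciferase reporter gene; test concentration not given here.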 The following applies: HEK293 splicing luciferase reporter, 24 h, higher = more signal, called active from +8 up or from −8 down. A general note: In a reporter assay the amount or activity of a reporter protein is the signal.
For assay [5], the target named is Fibroblast growth factor 10 (Homo sapiens) (UniProt O15520). In words: compounds binding fibroblast growth factor 10 – biochemical, small-molecule microarray, 635 nm fluorescence, primary screen (AID 1102). The note with it: FGF10 binding, fluorescence 635 nm, higher = more signal.
Assay [6] deals with glycogen synthase kinase-3 (GSK3A per assay name; protocol says GSK3B). The assay is described as follows: compounds binding glycogen synthase kinase-3 – biochemical, small-molecule microarray, 635 nm fluorescence, GSK3A, primary screen (AID 1103). Also: the record names both GSK3A and GSK3B. The note with it: fluorescence 635 nm, higher = more signal.
Assay [7] has as its target Epidermal growth factor receptor (Homo sapiens) (UniProt P00533). The assay is described as follows: compounds binding epidermal growth factor receptor – biochemical, small-molecule microarray, 635 nm fluorescence, primary screen (AID 1104).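 Also: score merges 667 nm emission intensity with spot signal to noise over triplicate slides.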 The note with it: EGFR binding, higher = more signal.
The target of assay [8] is Follistatin-related protein 3 (Homo sapiens) (UniProt O95633). In words: compounds binding follistatin-related protein 3 – biochemical, small-molecule microarray, 635 nm fluorescence, primary screen (AID 1105).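 Also: score merges emission near 667 nm and signal to noise per printed spot across three slides.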 The note with it: FSTL3 binding, higher = more signal.
The target in assay [9] is Dickkopf-related protein 1 (Homo sapiens) (UniProt O94907). The assay is described as follows: small molecules binding DKK1 protein – biochemical, small-molecule microarray, 635 nm fluorescence scan, primary screen (AID 1106).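 Also: score merges emission near 667 nm with signal to noise over three replicate slides.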 The following applies: higher = more signal.
Assay [10] relates to Inhibin beta A chain (activin A). The assay is described as follows: small molecules binding activin A – biochemical, small-molecule microarray, 635 nm fluorescence scan, primary screen (AID 1107).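 Also: mouse activin A protein probed at 4.33 µg/mL on printed slides; score merges bound-protein fluorescence near 667 nm with spot signal-to-noise.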 The note with it: INHBA, higher = more signal.
The test system of assay [11] is Human papillomavirus type 1a protein E7 (residues 44-93). In words: small molecules binding HPV E7 44-93 – biochemical, small-molecule microarray, residues 44-93, 635 nm fluorescence, primary screen (AID 1108).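 Also: E7 fragment applied at 1 µg/mL in TBST for 1 h at 4 C; score combines spot fluorescence with its signal to noise ratio.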 The following applies: fluorescence 635 nm, higher = more signal.
The nature of assay [12]: hepatitis C replication reporter changes, two-sided – Huh7 cells, luciferase reporter, HCV replication inhibitor project, primary screen (AID 1109).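 Also: huh7 hepatoma cells harbouring a luciferase neomycin HCV replicon reporter; luciferase luminescence as measure of HCV replicon replication; test concentration not given here.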 The note with it: Huh7 HCV replicon luciferase reporter, 48 h; higher = more signal.
Assay [13] deals with Left-right determination factor 2 (Homo sapiens) (UniProt O00292). In words: small molecules binding LEFTY2 protein – biochemical, small-molecule microarray, 635 nm fluorescence scan, primary screen (AID 1110). The following applies: higher = more signal.
Assay [14] has as its target Calmodulin-1 (Homo sapiens) (UniProt P0DP23). The assay is described as follows: small molecules binding calmodulin-1 with EGTA – biochemical, small-molecule microarray, Cy5-labelled CALM1, profiling panel (AID 1111).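 Also: labelled calmodulin applied in Tris saline Tween buffer holding calcium plus EGTA and DTT.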 The note with it: Cy5-CALM1 binding fluorescence, higher = more signal.
Assay [15] shares this target. The assay is described as follows: small molecules binding Ca-loaded calmodulin-1 – biochemical, small-molecule microarray, Cy5-labelled CALM1, plus calcium, artefact control for SMM control-protein annotation, profiling panel (AID 1112).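 Also: score merges spot fluorescence with signal to noise from triplicate slides.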 The note with it: Cy5-CALM1 binding fluorescence, higher = more signal.
Assay [16] can be described thus: probe aWnt5a binding to arrayed compounds – biochemical, biotinylated probe, 635/667 nm fluorescence, primary screen (AID 1113).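 Also: score merges 667 nm fluorescence intensity with signal-to-noise per printed feature.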 The following applies: small-molecule microarray, higher = more signal.
Assay [17] in a line: probe aShh binding to arrayed compounds – biochemical, biotinylated probe, 635/667 nm fluorescence, primary screen (AID 1114).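 Also: probe is biotin-labelled aShh protein from a stem cell growth factor screen; measures binding of labelled protein to compounds printed on the slide; score merges feature fluorescence at 667 nm with signal-to-noise.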 The following applies: small-molecule microarray, higher = more signal.
Assay [18] in a line: probe aNog binding to arrayed compounds – biochemical, biotinylated probe, 635/667 nm fluorescence, primary screen (AID 1115).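 Also: probe is biotinylated aNog protein used at 0.15 µg/mL for 1 h at 4 C; z-score combines 667 nm fluorescence of each spot with its signal to noise.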 The note with it: small-molecule microarray, higher = more signal.
Assay [19] has as its target Torsin-1A-interacting protein 1 (Homo sapiens) (UniProt Q5JTV8). In words: compound microarray binding of lysate hLAP1 – cell lysate, small-molecule microarray, COS7 lysate, 635/667 nm fluorescence, primary screen (AID 1116). The note with it: 635 nm fluorescence, higher = more signal.
For assay [20], the target named is Alpha-bungarotoxin (Bungarus multicinctus) (UniProt P60615). The assay is described as follows: compounds binding labelled alpha-BTX control protein – biochemical, small-molecule microarray, Alexa647 label, 635/667 nm fluorescence, artefact control for SMM control protein annotation, profiling panel (AID 1117). The note with it: alpha-BTX-A647 binding fluorescence, higher = more signal.
Chain of Alpha-bungarotoxin (Bungarus multicinctus) (P60615 whole entry, looked up): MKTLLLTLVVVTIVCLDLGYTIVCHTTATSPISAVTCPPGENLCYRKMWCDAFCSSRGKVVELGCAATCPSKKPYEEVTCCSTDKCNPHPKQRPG

Chain of Epidermal growth factor receptor (Homo sapiens) (P00533 whole entry, looked up): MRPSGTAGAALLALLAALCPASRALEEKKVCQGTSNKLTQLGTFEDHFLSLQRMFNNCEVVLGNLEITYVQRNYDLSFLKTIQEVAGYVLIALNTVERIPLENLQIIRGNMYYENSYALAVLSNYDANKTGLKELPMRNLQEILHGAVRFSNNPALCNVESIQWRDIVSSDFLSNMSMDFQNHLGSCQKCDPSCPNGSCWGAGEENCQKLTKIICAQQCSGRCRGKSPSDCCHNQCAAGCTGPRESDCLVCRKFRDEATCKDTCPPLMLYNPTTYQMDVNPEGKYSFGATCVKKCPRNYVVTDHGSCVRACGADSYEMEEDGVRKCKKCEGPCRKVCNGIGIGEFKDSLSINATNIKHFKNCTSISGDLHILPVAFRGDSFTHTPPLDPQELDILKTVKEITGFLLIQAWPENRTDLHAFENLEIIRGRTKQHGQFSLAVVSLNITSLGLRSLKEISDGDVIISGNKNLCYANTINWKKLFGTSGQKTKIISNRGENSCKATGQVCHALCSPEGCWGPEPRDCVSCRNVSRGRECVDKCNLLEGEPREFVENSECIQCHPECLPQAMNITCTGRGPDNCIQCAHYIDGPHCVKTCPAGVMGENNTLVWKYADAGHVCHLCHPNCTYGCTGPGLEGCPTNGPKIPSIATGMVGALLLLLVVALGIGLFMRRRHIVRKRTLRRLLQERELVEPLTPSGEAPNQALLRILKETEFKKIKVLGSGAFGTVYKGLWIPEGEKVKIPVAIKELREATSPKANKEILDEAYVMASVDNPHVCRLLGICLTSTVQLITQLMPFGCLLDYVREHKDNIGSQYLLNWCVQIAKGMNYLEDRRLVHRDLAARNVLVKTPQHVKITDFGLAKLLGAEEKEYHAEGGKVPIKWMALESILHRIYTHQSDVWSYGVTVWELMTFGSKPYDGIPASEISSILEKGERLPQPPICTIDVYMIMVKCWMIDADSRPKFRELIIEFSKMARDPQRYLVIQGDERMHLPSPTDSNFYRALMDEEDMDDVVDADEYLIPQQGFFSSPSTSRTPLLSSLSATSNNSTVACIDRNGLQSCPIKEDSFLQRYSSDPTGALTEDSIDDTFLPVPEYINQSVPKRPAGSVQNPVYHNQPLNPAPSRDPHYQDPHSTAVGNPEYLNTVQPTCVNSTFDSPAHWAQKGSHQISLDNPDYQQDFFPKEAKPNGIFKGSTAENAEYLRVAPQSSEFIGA
Chain of Torsin-1A-interacting protein 1 (Homo sapiens) (Q5JTV8 whole entry, looked up): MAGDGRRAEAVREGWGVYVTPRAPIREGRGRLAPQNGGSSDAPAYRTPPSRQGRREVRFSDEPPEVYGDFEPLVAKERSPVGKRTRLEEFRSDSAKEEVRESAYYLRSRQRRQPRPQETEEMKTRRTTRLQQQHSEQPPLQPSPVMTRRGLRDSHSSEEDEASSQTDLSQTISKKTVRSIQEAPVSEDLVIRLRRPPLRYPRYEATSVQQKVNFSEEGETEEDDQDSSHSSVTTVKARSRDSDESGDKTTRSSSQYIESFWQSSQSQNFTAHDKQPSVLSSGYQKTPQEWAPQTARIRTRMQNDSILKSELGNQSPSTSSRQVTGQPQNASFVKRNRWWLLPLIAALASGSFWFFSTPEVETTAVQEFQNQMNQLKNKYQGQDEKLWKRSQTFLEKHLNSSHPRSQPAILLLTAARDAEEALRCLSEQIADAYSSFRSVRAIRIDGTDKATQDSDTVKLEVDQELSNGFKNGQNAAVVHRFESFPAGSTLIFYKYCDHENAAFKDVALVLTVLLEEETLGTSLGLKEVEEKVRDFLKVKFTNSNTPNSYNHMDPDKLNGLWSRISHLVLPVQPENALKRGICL
Chain of Dickkopf-related protein 1 (Homo sapiens) (O94907 whole entry, looked up): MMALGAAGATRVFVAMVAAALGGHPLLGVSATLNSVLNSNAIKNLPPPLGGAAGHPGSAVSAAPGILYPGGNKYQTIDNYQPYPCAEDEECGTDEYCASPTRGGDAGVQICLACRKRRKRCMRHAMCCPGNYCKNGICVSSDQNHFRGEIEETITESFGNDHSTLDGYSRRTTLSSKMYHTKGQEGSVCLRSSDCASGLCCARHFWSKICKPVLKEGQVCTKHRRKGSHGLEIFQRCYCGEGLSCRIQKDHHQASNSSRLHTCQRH
Chain of Follistatin-related protein 3 (Homo sapiens) (O95633 whole entry, looked up): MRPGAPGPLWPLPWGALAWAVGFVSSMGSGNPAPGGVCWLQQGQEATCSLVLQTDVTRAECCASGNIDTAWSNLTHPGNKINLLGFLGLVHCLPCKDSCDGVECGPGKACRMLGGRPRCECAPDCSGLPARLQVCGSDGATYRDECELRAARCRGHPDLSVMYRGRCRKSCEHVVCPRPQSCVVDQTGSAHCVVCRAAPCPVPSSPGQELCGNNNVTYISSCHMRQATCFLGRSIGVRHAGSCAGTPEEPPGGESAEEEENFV
Chain of Left-right determination factor 2 (Homo sapiens) (O00292 whole entry, looked up): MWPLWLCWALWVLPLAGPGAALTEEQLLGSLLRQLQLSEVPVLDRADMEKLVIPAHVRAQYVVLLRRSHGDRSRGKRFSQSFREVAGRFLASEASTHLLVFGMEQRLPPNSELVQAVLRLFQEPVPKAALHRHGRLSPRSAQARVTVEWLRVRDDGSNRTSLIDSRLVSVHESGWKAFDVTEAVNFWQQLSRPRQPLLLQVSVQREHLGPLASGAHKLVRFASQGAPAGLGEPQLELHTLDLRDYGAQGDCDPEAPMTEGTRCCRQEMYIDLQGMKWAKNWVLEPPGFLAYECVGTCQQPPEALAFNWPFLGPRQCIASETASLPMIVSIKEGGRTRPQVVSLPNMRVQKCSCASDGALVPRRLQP
Chain of Fibroblast growth factor 10 (Homo sapiens) (O15520 whole entry, looked up): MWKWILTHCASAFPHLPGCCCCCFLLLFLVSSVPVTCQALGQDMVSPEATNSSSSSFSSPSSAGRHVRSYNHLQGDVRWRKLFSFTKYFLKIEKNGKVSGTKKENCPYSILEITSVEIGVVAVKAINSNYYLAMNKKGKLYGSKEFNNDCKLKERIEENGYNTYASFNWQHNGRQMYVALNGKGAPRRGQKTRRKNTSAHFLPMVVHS

For `CC1=C[C@@]2(CO)C(=O)[C@]3(CO3)[C@@H]1[C@H]1[C@]2(C)C=C(CO)C(=O)[C@]12CO2`, the composite z-score is 0.451 in [1]; 0.0159 in assay [2]; -0.52 in assay [3]; 0.302 in assay [5]; 0.296 in [6]; 0.33 in assay [7]. For the same compound, the composite z-score in assay [8] was 0.951; in [9] it was 0.241; in assay [10] it was 0.421; in assay [11], 0.122; in assay [13], 0.351; in assay [14] it was -0.163. Further, the composite z-score in assay [15] was -0.0609; in assay [16] it was -0.0799; in [17] it was -0.123; in assay [18], -0.488; in assay [19], -0.312; in assay [20], 0.242. For the same compound, the values for the z-score in [4] and in assay [12] were -0.23 (inactive) and -1.61, respectively.
On to `COc1ccccc1CN1C(=O)c2ccccc2[C@](Cc2ccccc2I)(C(=O)NCC(F)(F)F)[C@@H]1c1ccc(CO)cc1`, for which the composite z-score in assay [1] was 1.31; in [2], 0.984; in assay [3], 0.854; in assay [5] it was 0.7; in assay [6], 1.29; in assay [7] it was -0.24. The composite z-score in assay [8] is 1.1; in assay [9] it was -0.532; in assay [10], 0.513; in assay [11] it was 0.905; in assay [13] it was -0.201; in assay [14], 2.03. Further, the composite z-score in assay [15] was 0.731; in [16], 0.0559; in assay [17], -0.106; in assay [18], 0.0286; in assay [19], 1.42; in assay [20] it was 1.36. The results for the z-score in assay [4] and in [12] were 0.377 (inactive) and -1.16, respectively.
In the case of `NCCCCCNC(=O)[C@@H]1C[C@@H]2C(=O)NCC(=O)N2[C@@H]1c1cccc(OCCO)c1`, the composite z-score in assay [1] was determined as 1.06; in assay [2] it was 0.237; in assay [3], 0.0759; in assay [5] it was 1; in [6], 1.26; in [7], 0.396. Further, the composite z-score in assay [8] was found to be 0.669; in assay [9], 1.05; in assay [10], 0.732; in assay [11] it was 1.2; in [13] it was 0.79; in [14] it was 0.885. Moreover, the composite z-score in assay [15] is 0.433; in [16] it was -0.0202; in assay [17], 0.412; in assay [18], 0.217; in [19] it was 0.513; in assay [20] it was 1.01. The z-score in assay [4] is -0.852 (inactive); in assay [12], -0.878.
For the compound `O=C1O[C@H](c2ccccc2)[C@H](c2ccccc2)N2[C@H]1[C@@H](C(=O)Nc1nc3ccccc3s1)[C@]1(C(=O)Nc3ccc(C#CC4(O)CCCCCC4)cc31)[C@H]2c1ccccc1OCCO`, the composite z-score in assay [1] is 1.55; in assay [2], -0.074; in assay [3] it was -0.353; in assay [5], 1.35; in assay [6], 1.33; in assay [7], 0.49. The composite z-score in [8] was 1.32; in assay [9] it was 0.452; in [10], -0.0311; in assay [11], 1.37; in assay [13] it was 0.561; in assay [14] it was 1.04. The composite z-score is -0.243 in [15]; 0.0068 in assay [16]; 0.0469 in [17]; 0.345 in assay [18]; 1.34 in assay [19]; 0.0934 in assay [20]. For the same compound, the z-score in assay [4] was -0.215 (inactive); in [12], -2.69.
`CCOC(=O)C[C@H]1[C@H](OC(=O)c2cc3ccccc3oc2=O)[C@@H](NC(=O)c2ccc(-c3ccccc3)cc2)c2cc(OCCCO)ccc2N1C(=O)c1ccc2ccccc2n1`: the composite z-score in assay [1] was 0.853; in [2], -0.183; in [3] it was -0.386; in assay [5] it was 0.93; in assay [6] it was 1.01; in [7], 0.622. Besides, the composite z-score came to 1.06 in assay [8]; 0.45 in [9]; 0.379 in assay [10]; 1.38 in [11]; 0.48 in [13]; 0.0371 in assay [14]. Besides, the composite z-score in assay [15] was -0.455; in assay [16], -0.104; in assay [17] it was -0.195; in [18] it was -0.253; in [19] it was 0.624; in assay [20], 0.422. The z-score was -0.338 (inactive) in assay [4] and -0.989 in [12].
